From the supplement of paper PMC6555819

test system: RARg homodimer (NR concentration 270 nM); assay: PBM binding z-score (relative to random genomic background probes); higher = stronger binding; sequences stand for … in GC…GCGATTGACAGCGTAGAATGAAGG
How it was run: (§1)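 Binding z-scores were set against random background probes. The data came from custom Agilent 4×180K protein-binding microarrays carrying double-stranded probes with 34-nt variable regions, incubated 1 h with ligand-free nuclear receptor dimers. Partner-specific antibodies detected binding, and scanned fluorescence was regression-normalized.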

Sequence | PBM binding z-score
TCTAGTTGGTAAAAGGTCACACACTCGAAATGCG | 5.8
GATACAGGGTCAGCTAGAGGCCGGAGTATGGAAA | 4.38
GGAACGAGGGCAAAGTTAATAGCATCTGTCGACG | 1.99
CCTACTGGGCCATTCAGAGTTCATTGATCATATG | 1.23
ACTACAGGGTCATCGTAGGCCAGAGTACGCACAG | 5.09
CGAACTAGGTCAATGACAGGACAGTGAATAGTAA | 4.46
ATATGTAGGTTACATCCGGGTCATTCAAGCTATG | 2.1
CAAACTAGGTCACGGAGGTCAAAGTCCGTGCGTA | 7.31
GGAACCAGGGCATTCGAGTTGATAGCATGGCGAT | 1.49
TCTACTTGGTCAAAGGTCACACACTCGAAATGCG | 6.3
AGAACGAGGGCACGCTGAGTTGATAGTAGAGTAG | 2.41
CCTTACGGGTCACTGACAGGTTATATCATTTGGA | 4.58
ATATCTAGGTAAAGATAGTTCAGTGAATGCAAAT | 0.877
AGAACGAGGGCACGCCGAGTTGATAGCAGAGTAG | 2.36
TCATATAGGTAAAAGGTGAAAGGCGGTGTGGTAA | 0.736
AGTATGAGGTTATTAAGATCAGGGAATTGCGGTC | 1.09
ATATGTATGTTACATCCGGGTCATTCAGGCTATG | 1.26
CCTAGCAGGCAAATCTGGGTCACTCAAGGCTTGA | 0.802
CCTACTGAGCCACGAAAGGTCATTGATTCAGTGA | 4.22
CGTCCAAGGTCATAGGTCAGTGAAGAGATGACGG | 6.86

Sequence | PBM binding z-score
GGAACGAGGGCATTCGAGTTGATAGCCTGGCGAT | 1.41
CCTAGTTGGTCAGTAGGTCACACACCGGATATGA | 3.25
TAGCCTCGGTCATGCGGGCCAGTATAGTGTCGGC | 2.52
ATATGTAGGTTAGCTGGGGTTATTCAGACTAGGC | 0.961
CATACAGGGTCAGCTATGCCAGAGTAGGGACGGC | 4.27
TCATATAGGTAAATGCTAGGTGAAAATCCGATCT | 0.633
ATCTCTGGGTAAAGATAGTTCAGTGAATGCAAAT | 0.989
CGATCTAGGTCAGAACAGGACAGTGAAGGATGAT | 2.89
AGAATAAGGTTACCAAAGATCAGGGAAACGCTTG | 2
TGAATGAGGTTATAAGATCCGGGAACGTTGCAAA | 0.881
ATCTCTAGGAAACCAAGTTCAGTGAATGCCGAAC | 0.454
TCTTATAGATCAAGCAGGTTAAGAAAGCCTGAGT | 0.136
TCTAGCAGGCCAGAGGGTCTCTCAAGAGGTACGG | -0.595
GCTGCAAGGTCAGGTTGGTCAGCTAACGGGTACG | 5.49
CAGCTTAGGTCAGGGCCAGTATAGGAGGAACGTT | 4.25
GCATGTAGATCAAGGTTAAGAAAGACTAAGCTAA | 0.318
ATCTCTAGGTAACCAAGTGCAGTGAATGCCGAAC | 0.205
CCTACTGGTCCAAAAAGGTCATTGATGCCGATAA | 4.17
CCTATTAGTCGACCATAAGGGCAACCGAAGCTCG | 0.875
CCGACTGGGGCATAAGGTTATCATAAGCCAGCCC | 0.973

test system: RXRa DBDmut IVT, anti-RXR (DBD mutation: RXRa K156A/R161A, NR concentration 90 nM); assay: as above
How it was run: as §1

Sequence | PBM binding z-score
TCTAGTTGGTAAAAGGTCACACACTCGAAATGCG | 2.17
GATACAGGGTCAGCTAGAGGCCGGAGTATGGAAA | 1.07
GGAACGAGGGCAAAGTTAATAGCATCTGTCGACG | 2.78
CCTACTGGGCCATTCAGAGTTCATTGATCATATG | 2.26
ACTACAGGGTCATCGTAGGCCAGAGTACGCACAG | 3.26
CGAACTAGGTCAATGACAGGACAGTGAATAGTAA | 1.49
ATATGTAGGTTACATCCGGGTCATTCAAGCTATG | 1.48
CAAACTAGGTCACGGAGGTCAAAGTCCGTGCGTA | 3.08
GGAACCAGGGCATTCGAGTTGATAGCATGGCGAT | 1.17
TCTACTTGGTCAAAGGTCACACACTCGAAATGCG | 2.19
AGAACGAGGGCACGCTGAGTTGATAGTAGAGTAG | 2.07
CCTTACGGGTCACTGACAGGTTATATCATTTGGA | 1.64
ATATCTAGGTAAAGATAGTTCAGTGAATGCAAAT | 0.0845
AGAACGAGGGCACGCCGAGTTGATAGCAGAGTAG | 1.75
TCATATAGGTAAAAGGTGAAAGGCGGTGTGGTAA | 1.76
AGTATGAGGTTATTAAGATCAGGGAATTGCGGTC | 2.07
ATATGTATGTTACATCCGGGTCATTCAGGCTATG | 0.811
CCTAGCAGGCAAATCTGGGTCACTCAAGGCTTGA | 0.0934
CCTACTGAGCCACGAAAGGTCATTGATTCAGTGA | 1.03
CGTCCAAGGTCATAGGTCAGTGAAGAGATGACGG | 3.61

Sequence | PBM binding z-score
GGAACGAGGGCATTCGAGTTGATAGCCTGGCGAT | 3.31
CCTAGTTGGTCAGTAGGTCACACACCGGATATGA | 0.459
TAGCCTCGGTCATGCGGGCCAGTATAGTGTCGGC | -1.04
ATATGTAGGTTAGCTGGGGTTATTCAGACTAGGC | 0.972
CATACAGGGTCAGCTATGCCAGAGTAGGGACGGC | 1.55
TCATATAGGTAAATGCTAGGTGAAAATCCGATCT | 1.54
ATCTCTGGGTAAAGATAGTTCAGTGAATGCAAAT | -0.0472
CGATCTAGGTCAGAACAGGACAGTGAAGGATGAT | 0.851
AGAATAAGGTTACCAAAGATCAGGGAAACGCTTG | 0.391
TGAATGAGGTTATAAGATCCGGGAACGTTGCAAA | 0.792
ATCTCTAGGAAACCAAGTTCAGTGAATGCCGAAC | 0.614
TCTTATAGATCAAGCAGGTTAAGAAAGCCTGAGT | 1.03
TCTAGCAGGCCAGAGGGTCTCTCAAGAGGTACGG | -0.155
GCTGCAAGGTCAGGTTGGTCAGCTAACGGGTACG | 2.04
CAGCTTAGGTCAGGGCCAGTATAGGAGGAACGTT | 0.68
GCATGTAGATCAAGGTTAAGAAAGACTAAGCTAA | 0.0216
ATCTCTAGGTAACCAAGTGCAGTGAATGCCGAAC | 0.0153
CCTACTGGTCCAAAAAGGTCATTGATGCCGATAA | 1.56
CCTATTAGTCGACCATAAGGGCAACCGAAGCTCG | 0.45
CCGACTGGGGCATAAGGTTATCATAAGCCAGCCC | -0.174
